# According to PubChem BioAssay AID939 (National Center for Advancing Translational Sciences (NCATS), 2007):
# Inconclusive results are not listed.
# Test: Confirmation Concentration-Response Assay for Agonists of the Thyroid Stimulating Hormone Receptor
# Settings: HEK293 TSHR-CNG cells, membrane potential dye, cAMP; measured here: parental HEK293 counter-screen max
# Method in brief: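 Read-out: membrane potential dye fluorescence (emission 590 nm) after 30 min compound exposure, reflecting cAMP-gated CNG opening in TSHR/CNG HEK 293 cells. Dye with 100 uM RO 20-1724 pre-equilibrated 60 min at room temperature. CNG-only parental cells control.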
row,SMILES,max response [%]
1,Cc1onc(-c2ccccc2Cl)c1C(=O)Nc1ccc(-n2nncc2-c2ccco2)cc1,-3.47
2,CCc1ccccc1NC1=NCC(=O)N1Cc1ccc(OC)cc1,-6.12
3,Cc1ccc(S(=O)(=O)N2CCC(C(=O)NCCCN3CCCCCC3)CC2)cc1,-4.36
4,Cc1occc1-c1nnc(SCC(=O)Nc2ccccc2)n1C(C)c1ccccc1 (stereo not given),-10
5,COc1cccc(C(c2nnnn2Cc2ccccc2)N2CCN(C(=O)c3ccco3)CC2)c1OC (stereo not given),-3.51
6,CCOc1ccc(N(CC(=O)Nc2ccc(C)cc2)S(=O)(=O)c2c(C)noc2C)cc1,5.32
7,C=CCn1c(NCc2ccc3c(c2)OCO3)nc2ccccc21,13.4
8,Cn1cccc1Cc1nnc(SCC(N)=O)n1CCc1ccccc1,3.14
9,Cc1cc(C)nc(N(C#N)CC(=O)N2CCC(C(N)=O)CC2)n1,-13.4
10,O=S(=O)(c1ccccc1)N1CCN(C2CCN(Cc3ccccc3)CC2)CC1,0.84
11,O=C1CC(c2ccco2)CC2=C1C(c1ccccc1)n1nc(C(F)(F)F)nc1N2 (stereo not given),-7.22
12,O=S1(=O)N=C(Oc2ccccc2)c2ccccc21,-6.77
13,O=C(CN(Cc1ccccc1Cl)C(=O)Cn1nnc(-c2cccs2)n1)NCC1CCCO1 (stereo not given),8.66
14,CC1(C)c2ccccc2N2CCC(=O)NC21/C=C/c1ccco1 (stereo not given),13.4
15,Cc1cc(Cl)c(S(=O)(=O)Nc2ccc3c(c2)OCO3)cc1OCC(N)=O,-8.28
16,COc1cccc(C2CC(c3ccccc3OC)n3nc(N)nc3N2)c1 (stereo not given),6.01
17,CCOC(=O)c1cnc(-n2nc(C)cc2C)nc1-n1nc(C)cc1C,-6.3
18,COC(=O)c1cc(NC2c3ccccc3C(=O)N2c2cccnc2)cc(C(=O)OC)c1 (stereo not given),17.7
19,C=CCn1c(COc2ccccc2F)nnc1SCC(=O)N1CC(=O)Nc2ccccc21,-6.56
20,COc1cc(NC(=O)c2cc(-n3cnnc3)ccc2Cl)cc(OC)c1,-1.27
21,c1ccc(-n2cnc3cc(NCc4ccncc4)ccc32)cc1,1.12
22,COCCNC(=O)C(c1ccccc1)N(Cc1cccs1)C(=O)Cn1nnc2ccccc21 (stereo not given),6.98
23,COc1ccc(CNc2nc(SC)n[nH]2)cc1OC,3.91
24,COC(=O)C1=C(C)OC(N)=C(C#N)C1C1CCCCC1 (stereo not given),16.5
25,O=C(C1COc2ccccc2O1)N1CCCC1 (stereo not given),-1.94
26,CCC(C)(C)n1nnnc1CN(Cc1ccco1)Cc1cc2cc3c(cc2[nH]c1=O)OCO3,-12.1
27,CSc1nc(NC(C)(C)C)nc(Oc2ccc(=O)[nH]n2)n1,-2.82
28,O=c1c2ccccc2ncn1-c1ccc2c(c1)OCCO2,6.03
29,O=C(COC(=O)C12CC3CC(CC(C3)C1)C2)NCc1ccco1,-5.29
30,O=C(CN(Cc1ccc(F)cc1)S(=O)(=O)c1ccccc1)N1CCCCC1,-6.59
